{"source": "the supplement of paper PMC9925115"}
{"test_system": "FLX1 + dox-induced PRKAR1A G325D", "experiment": "difference in log2 fold change of viability vs plate median (dox-induced PRKAR1A G325D minus uninduced); higher = compound less effective when PKA is inhibited", "conditions": "concentration: not stated (2 or 5 uM); 5 days", "experimental": "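For each plate a log2 fold change vs the plate median was derived, and the values without dox were subtracted from those with dox, averaged over three biological replicates.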"}
{"compound": "O=C(Nc1ccc(-c2ccnc(Nc3ccc(N4CCOCC4)cc3)n2)cc1)C1CCCN1", "note": "(configuration not stated)", "difference in log2 fold change of viability": 0.201}
{"compound": "CCN(CC)CCCCNc1ncc2cc(-c3cc(OC)cc(OC)c3)c(NC(=O)NC(C)(C)C)nc2n1", "difference in log2 fold change of viability": -0.527}
{"compound": "Cn1c(Nc2ccc(C(F)(F)F)cc2)nc2cc(Oc3ccnc(-c4ncc(C(F)(F)F)[nH]4)c3)ccc21", "difference in log2 fold change of viability": -0.588}
{"compound": "Clc1ccc(Nc2nnc(Cc3ccncc3)c3ccccc23)cc1", "note": "[Vatalanib (PTK787) 2HCl]", "difference in log2 fold change of viability": 0.168}
{"compound": "COc1cccc(-c2cc(=O)c3ccccc3o2)c1N", "difference in log2 fold change of viability": -0.103}
{"compound": "Cc1ccc(NC(=O)c2cccc(N(C)C)c2)cc1NC(=O)c1ccc(O)cc1", "difference in log2 fold change of viability": 0.402}
{"compound": "Cc1[nH]c(/C=C2\\C(=O)Nc3ccc(S(=O)(=O)N(C)c4cccc(Cl)c4)cc32)c(C)c1C(=O)N1CCN(C)CC1", "difference in log2 fold change of viability": 0.163}
{"compound": "CCS(=O)(=O)Nc1ccc2c(c1)/C(=C(/Nc1ccc(CN3CCCCC3)cc1)c1ccccc1)C(=O)N2", "note": "[Hesperadin]", "difference in log2 fold change of viability": -0.105}
{"compound": "CN1CCC(COc2cnc(-c3cccc(Cn4nc(-c5cccc(C#N)c5)ccc4=O)c3)nc2)CC1", "difference in log2 fold change of viability": -0.973}
{"compound": "Cc1[nH]c(/C=C2\\C(=O)Nc3ccc(S(=O)(=O)Cc4c(Cl)cccc4Cl)cc32)c(C)c1C(=O)N1CCC[C@@H]1CN1CCCC1", "difference in log2 fold change of viability": -0.266}
{"compound": "Cc1cc2c(F)c(Oc3ncnn4cc(OC[C@@H](C)OC(=O)[C@H](C)N)c(C)c34)ccc2[nH]1", "difference in log2 fold change of viability": 0.461}
{"compound": "CN1CCN(Cc2ccc(-c3cnc4[nH]cc(-c5ccc6[nH]ccc6c5)c4c3)cc2)CC1", "difference in log2 fold change of viability": -0.00541}
{"compound": "CCOc1ccn(-c2ccc(F)cc2)c(=O)c1C(=O)Nc1ccc(Oc2ccnc(N)c2Cl)c(F)c1", "difference in log2 fold change of viability": 0.114}
{"compound": "CCc1cc(Nc2nccc(-c3c(-c4ccc(OC)c(C(=O)Nc5c(F)cccc5F)c4)nc4ccccn34)n2)c(OC)cc1N1CCC(N2CCN(S(C)(=O)=O)CC2)CC1", "difference in log2 fold change of viability": 0.164}
{"compound": "COc1ccc(CNC(=O)Nc2ncc([N+](=O)[O-])s2)cc1", "difference in log2 fold change of viability": 0.288}
{"compound": "CO[C@H]1C[C@@H]2CC[C@@H](C)[C@@](O)(O2)C(=O)C(=O)N2CCCC[C@H]2C(=O)O[C@H]([C@H](C)C[C@@H]2CC[C@@H](OP(C)(C)=O)[C@H](OC)C2)CC(=O)[C@H](C)/C=C(\\C)[C@@H](O)[C@@H](OC)C(=O)[C@H](C)C[C@H](C)/C=C/C=C/C=C/1C", "note": "[Ridaforolimus (Deforolimus, MK-8669)]", "difference in log2 fold change of viability": 0.419}
{"compound": "CCN1CCN(Cc2ccc(Nc3ncc(F)c(-c4cc(F)c5nc(C)n(C(C)C)c5c4)n3)nc2)CC1", "difference in log2 fold change of viability": -0.0976}
{"compound": "COc1ccc(F)c(F)c1C(=O)c1cnc(NC2CCN(S(C)(=O)=O)CC2)nc1N", "difference in log2 fold change of viability": 0.247}
{"compound": "Cc1nc(Nc2ncc(C(=O)Nc3c(C)cccc3Cl)s2)cc(N2CCN(CCO)CC2)n1", "note": "[Dasatinib]", "difference in log2 fold change of viability": 0.18}
{"compound": "Cc1cc(O)c2c(c1)C(=O)c1cccc(O)c1C2=O", "note": "[Chrysophanic Acid]", "difference in log2 fold change of viability": 0.0332}
{"compound": "CC[C@@H]1C(=O)N(C)c2cnc(Nc3ccc(C(=O)N[C@H]4CC[C@H](N5CCN(CC6CC6)CC5)CC4)cc3OC)nc2N1C(C)C", "note": "[Volasertib (BI 6727)]", "difference in log2 fold change of viability": -0.0557}
{"compound": "CCN1CCN(Cc2ccc(-c3cc4c(N[C@H](C)c5ccccc5)ncnc4[nH]3)cc2)CC1", "difference in log2 fold change of viability": -0.338}
{"compound": "CCOc1cc2ncc(C#N)c(Nc3ccc(F)c(Cl)c3)c2cc1NC(=O)/C=C/CN(C)C", "note": "[Pelitinib (EKB-569)]", "difference in log2 fold change of viability": 0.0327}
{"compound": "Cc1cc2c(F)c(Oc3ncnn4cc(OC[C@@H](C)O)c(C)c34)ccc2[nH]1", "difference in log2 fold change of viability": 0.515}
{"compound": "Cc1cnc(NC(=O)Nc2cc(Br)c(C)cc2OC[C@@H]2CNCCO2)cn1", "difference in log2 fold change of viability": 1.29}
{"compound": "COc1cc2c(Oc3ccc(NC(=O)C4(C(=O)Nc5ccc(F)cc5)CC4)cc3F)ccnc2cc1OCCCN1CCOCC1", "difference in log2 fold change of viability": -0.0914}
{"compound": "Nc1ncnc2c1c(-c1cnc3[nH]ccc3c1)nn2C1CCCC1", "difference in log2 fold change of viability": 0.363}
{"compound": "CC(C)(C)NS(=O)(=O)c1cncc(-c2cc(F)c3nc(N)nn3c2)c1", "difference in log2 fold change of viability": -0.0394}
{"compound": "C[C@@H]1CN(CC(=O)Nc2ccc3c(c2)Cc2cccc(-c4cc(=O)cc(N5CCOCC5)o4)c2S3)C[C@H](C)O1", "difference in log2 fold change of viability": -0.0572}
{"compound": "COc1cc(F)c(F)c(Nc2ccc(I)cc2F)c1NS(=O)(=O)C1(C[C@H](O)CO)CC1", "note": "[Refametinib (RDEA119, Bay 86-9766)]", "difference in log2 fold change of viability": 0.183}
{"compound": "COc1ccc(S(=O)(=O)N(CCO)c2ccccc2CN(C)C/C=C/c2ccc(Cl)cc2)cc1", "note": "[KN-93 Phosphate]", "difference in log2 fold change of viability": 0.66}
{"compound": "CCN(CC)CCNC(=O)c1c(C)[nH]c(/C=C2\\C(=O)Nc3ccc(F)cc32)c1C", "note": "[Sunitinib Malate]", "difference in log2 fold change of viability": -0.043}
